In PubChem BioAssay:
For part of these data: Potency and affinity values are given separately. Calls of active or inactive are those of the source.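 Rule for the calls, unless noted: active = compound raising the membrane signal above positive-control mean plus 3 SD in both repeats, and a primary screen hit; inactive = the rest.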

Experiments:
[1] = test system: TRPC4 beta (transient receptor potential cation channel C4), mouse; test: TRPC4 cation channel opening, retest – cell-based, Fluo4 calcium, HEK293 TRPC4beta/mu-opioid, duplicates, 10 µM, confirmation (AID 2426;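 active = fluorescence ratio normalized to control raised more than 50% in primary screen plus both repeat runs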); conditions: Fluo4 calcium fluorescence, at 10 µM; hits give high values
[2] = test system: transient receptor potential cation channel C4 beta (TRPC4), mouse; test: TRPC4 cation channel opening, second retest – cell-based, second round, Fluo4, HEK293 TRPC4beta/mu-opioid, 1 µM, confirmation (AID 2461;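 active = primary screen active and over 50% activation in each of two duplicate runs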); conditions: Fluo4 calcium fluorescence, at 1 µM; hits give high values
[3] = test system: TRPC4 (transient receptor potential cation channel C4 beta), mouse; test: potentiation of DAMGO EC20 TRPC4 response – cell-based, second round, Fluo-4, HEK293 TRPC4beta/mu-opioid, 1 µM, confirmation (AID 2554;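 active = primary screen hit whose fluorescence ratio, in both repeats, exceeds the weak agonist control mean by 3 SD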); conditions: DAMGO EC20, Fluo-4 calcium flux, at 1 µM; hits give high values
[4] = test system: TRPC4 beta (transient receptor potential cation channel C4), mouse; test: potentiation of DAMGO EC20 TRPC4 response – cell-based, Fluo-4, HEK293 TRPC4beta/mu-opioid, confirmation (AID 2555;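 active = primary screen hit whose calcium fluorescence ratio, in both repeats, exceeds the weak agonist control mean by 3 SD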); conditions: DAMGO EC20, Fluo-4 calcium flux, at 10 µM; hits give high values
[5] = molecular target: Short transient receptor potential channel 4 (Mus musculus) (UniProt Q9QUQ5); test: blockers of DAMGO-evoked TRPC4 calcium flux – cell-based, Fluo4, HEK293 TRPC4beta/mu-opioid, confirmation (AID 2636;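 active = calcium signal cut by more than 3 SD below the full-agonist control yet still positive, in both repeats and the earlier primary screen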); conditions: at 10 µM; hits give high values
Short transient receptor potential channel 4 (Mus musculus), sequence (Q9QUQ5 whole entry, looked up): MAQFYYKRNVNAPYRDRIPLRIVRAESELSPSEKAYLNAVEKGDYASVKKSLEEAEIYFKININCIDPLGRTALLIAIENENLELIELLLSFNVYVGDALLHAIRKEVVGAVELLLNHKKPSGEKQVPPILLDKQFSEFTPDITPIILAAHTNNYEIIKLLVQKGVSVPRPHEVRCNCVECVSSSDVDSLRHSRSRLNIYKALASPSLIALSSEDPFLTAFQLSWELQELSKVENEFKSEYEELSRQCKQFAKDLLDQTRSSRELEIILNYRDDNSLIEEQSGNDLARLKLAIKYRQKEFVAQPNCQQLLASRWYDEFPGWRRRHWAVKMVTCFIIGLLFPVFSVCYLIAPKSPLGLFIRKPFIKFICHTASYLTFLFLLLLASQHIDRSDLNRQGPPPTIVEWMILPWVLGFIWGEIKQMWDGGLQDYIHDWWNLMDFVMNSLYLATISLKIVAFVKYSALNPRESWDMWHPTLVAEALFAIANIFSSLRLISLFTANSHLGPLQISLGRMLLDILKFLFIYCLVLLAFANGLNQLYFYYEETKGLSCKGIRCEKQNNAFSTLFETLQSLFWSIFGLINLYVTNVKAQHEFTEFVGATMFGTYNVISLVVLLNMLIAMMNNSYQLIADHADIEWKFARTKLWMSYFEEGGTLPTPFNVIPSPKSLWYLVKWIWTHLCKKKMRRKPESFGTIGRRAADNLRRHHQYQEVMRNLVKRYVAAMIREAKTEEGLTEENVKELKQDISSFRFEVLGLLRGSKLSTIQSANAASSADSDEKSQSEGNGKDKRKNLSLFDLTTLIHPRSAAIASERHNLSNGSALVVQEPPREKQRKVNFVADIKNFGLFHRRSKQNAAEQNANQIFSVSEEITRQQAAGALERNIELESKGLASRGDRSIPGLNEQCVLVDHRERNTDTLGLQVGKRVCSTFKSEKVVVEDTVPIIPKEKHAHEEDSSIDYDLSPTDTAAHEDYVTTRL

[6] = molecular target: Short transient receptor potential channel 4 (Mus musculus) (UniProt Q9QUQ5); test: blockers of DAMGO-evoked TRPC4 calcium flux – cell-based, second round, Fluo4, HEK293 TRPC4beta/mu-opioid, 1 µM, confirmation (AID 2637;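 active = calcium signal ratio cut to more than 3 SD under the fully stimulated control mean yet still positive, in both repeats and the primary screen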;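 for inhibition: percent of integrated ratio relative to wells lacking test compound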); conditions: at 1 µM; hits give high values
[7] = molecular target: Short transient receptor potential channel 4 (Mus musculus) (UniProt Q9QUQ5); test: calcium entry via TRPC4 opening agents – cell-based, HEK293 TRPC4/mu-opioid, Fluo-4 calcium, dose response (AID 434937;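 active = primary screen activator hit with a dose response curve and TRPC4 channel activation at any tested dose; inactive = no activation, no dose response, or not a primary hit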)
[8] = molecular target: Short transient receptor potential channel 4 (Mus musculus) (UniProt Q9QUQ5); test: potentiation of DAMGO-evoked TRPC4 calcium signal – cell-based, HEK293 TRPC4/mu-opioid, Fluo-4 calcium, EC20 DAMGO, dose response (AID 434941;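 active = earlier screen potentiator hit that boosts the TRPC4 ion channel at some dose, with a dose response; inactive = no potentiation, no dose response, or not a prior hit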;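 note: calcium entry triggered by an EC20 dose of DAMGO at the co-expressed mu-opioid receptor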)
[9] = molecular target: Short transient receptor potential channel 6 (Mus musculus) (UniProt Q61143); test: TRPC6 blockade by TRPC4 inhibitor hits – cell-based, HEK293, membrane potential dye, duplicate, selectivity assay for TRPC4 inhibitor project, confirmation (AID 434948;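 active = active in primary screen and both duplicates, each dropping signal beyond three positive-control SD with fluorescence still positive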); conditions: HEK293 TRPC6, membrane potential dye fluorescence, at 10 µM, stimulated with maximal-effect acetylcholine; hits give high values
Short transient receptor potential channel 6 (Mus musculus), sequence (Q61143 whole entry, looked up): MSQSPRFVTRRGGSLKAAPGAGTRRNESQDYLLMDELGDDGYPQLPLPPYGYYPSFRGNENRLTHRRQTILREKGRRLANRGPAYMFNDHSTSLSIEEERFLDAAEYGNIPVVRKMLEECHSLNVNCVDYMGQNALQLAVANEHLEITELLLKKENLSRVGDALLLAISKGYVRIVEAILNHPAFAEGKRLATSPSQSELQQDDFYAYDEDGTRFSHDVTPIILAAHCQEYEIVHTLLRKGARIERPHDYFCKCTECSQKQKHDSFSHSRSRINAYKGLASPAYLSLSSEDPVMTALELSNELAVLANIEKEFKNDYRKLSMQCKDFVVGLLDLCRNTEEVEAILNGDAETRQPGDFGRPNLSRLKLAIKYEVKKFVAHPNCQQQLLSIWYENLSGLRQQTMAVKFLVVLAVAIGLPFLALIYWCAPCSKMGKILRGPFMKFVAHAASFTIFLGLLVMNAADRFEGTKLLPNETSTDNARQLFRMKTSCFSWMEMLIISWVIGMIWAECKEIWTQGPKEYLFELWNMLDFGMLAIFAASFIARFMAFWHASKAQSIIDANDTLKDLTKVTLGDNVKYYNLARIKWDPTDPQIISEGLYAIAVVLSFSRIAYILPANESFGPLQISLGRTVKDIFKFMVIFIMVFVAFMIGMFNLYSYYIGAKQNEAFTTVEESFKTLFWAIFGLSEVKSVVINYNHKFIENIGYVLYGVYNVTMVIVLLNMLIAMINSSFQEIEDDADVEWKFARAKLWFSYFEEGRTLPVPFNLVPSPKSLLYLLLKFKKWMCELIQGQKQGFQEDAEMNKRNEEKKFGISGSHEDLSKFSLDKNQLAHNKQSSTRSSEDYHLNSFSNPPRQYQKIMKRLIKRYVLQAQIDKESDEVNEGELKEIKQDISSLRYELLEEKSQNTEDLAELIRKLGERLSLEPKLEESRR

[10] = molecular target: Short transient receptor potential channel 6 (Mus musculus) (UniProt Q61143); test: TRPC6 opening by TRPC4 activator hits – cell-based, HEK293, membrane potential dye, duplicate, selectivity assay for TRPC4 activator project, confirmation (AID 434950;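 active = membrane potential signal rise above negative control mean plus 3 SD in both duplicates, also active in the earlier TRPC4 screen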); conditions: HEK293 TRPC6, membrane potential fluorescence, at 10 µM; activation: hits give high values; outcome: activation
[11] = molecular target: Short transient receptor potential channel 6 (Mus musculus) (UniProt Q61143); test: positive modulators of mouse TRPC6 channel – HEK293 cells, membrane potential dye, duplicate, selectivity assay for TRPC4 potentiator project, confirmation (AID 434952); conditions: HEK293 TRPC6, membrane potential dye fluorescence, at 10 µM, maximal acetylcholine added after compound; hits give high values
[12] = molecular target: Short transient receptor potential channel 4 (Mus musculus) (UniProt Q9QUQ5); test: calcium flux activators in TRPC4/5HT1a cells, counter-screen for TRPC4 activator project, cell-based, second counter screen, HEK293 TRPC4/5HT1a, Fluo-4 (AID 434977;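 active = calcium signal rise above buffer-control mean plus 5 SD in both duplicates, and also a hit in the primary screen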); conditions: Fluo-4 calcium flux, at 10 µM; hits give high values
[13] = serotonin-gated TRPC4 signal block – cell-based, second counter screen, HEK293 TRPC4/5HT1a, Fluo-4, counter-screen for TRPC4 inhibitor project, confirmation (AID 434978;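 active = primary screen active whose calcium signal fell more than 3 SD beyond the full-serotonin control mean in both duplicate plates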;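 for outcome: serotonin given first at submaximal then at maximal dose after compound preincubation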); conditions: Fluo-4 calcium flux, at 10 µM, serotonin added to trigger calcium flux; hits give high values
[14] = test system: TRPC4 (mouse), co-expressed with 5HT1a in HEK293; test: enhancement of serotonin-evoked TRPC4 response – cell-based, second counter screen, HEK293 TRPC4/5HT1a, Fluo-4, counter-screen for TRPC4 potentiator project, confirmation (AID 434979;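 active = signal rise over 3 SD above mean of control wells given weak agonist, in both repeats and first screen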); conditions: Fluo-4 calcium flux, at 10 µM, serotonin added at its EC20 dose; hits give high values
[15] = nonspecific calcium rise without TRPC4 – cell-based, HEK293 mu-opioid receptor line, counter-screen for TRPC4 activator project, confirmation (AID 449723;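 active = hit in primary screen, with calcium signal over 5 SD above buffer well mean in both duplicates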;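 note: counter screen cells carry the mu-opioid receptor alone and lack TRPC4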); conditions: HEK293 mu-opioid cells, Fluo-4 calcium fluorescence, at 10 µM; hits give high values
[16] = nonspecific potentiation of DAMGO calcium response – cell-based, HEK293 mu-opioid receptor line, counter-screen for TRPC4 allosteric potentiator project, confirmation (AID 449724;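 active = calcium signal rise more than 3 SD above the low-dose agonist control mean, in both duplicate plates and the primary screen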); conditions: HEK293 mu-opioid receptor cells, Fluo-4 calcium flux, at 10 µM, compound added before EC20 DAMGO stimulus; hits give high values

Row | SMILES | outcome [1] | outcome [2] | outcome [3] | outcome [4] | inhibition [5] | inhibition [6] | outcome [7] | outcome [8] | outcome [9] | outcome [10] | outcome [11] | outcome [12] | outcome [13] | outcome [14] | outcome [15] | outcome [16] | outcome [6] | outcome [5] | inhibition [13] | inhibition [9]
1 | O=c1oc2ccccc2c(Nc2ccccc2)c1CN1CCCCC1 | inactive | inactive | inactive | inactive | 84% (active) | 46% (active) | inactive | inactive | inactive | inactive | inactive | inactive | inactive | inactive | inactive | inactive | – | – | – | –
2 | CCC(C)NC(C(=O)Nc1ccc(Cl)c([N+](=O)[O-])c1)c1ccccc1 (stereo not given) | inactive | inactive | inactive | inactive | 73% (active) | – | inactive | inactive | inactive | inactive | inactive | inactive | inactive | inactive | inactive | inactive | inactive | – | – | –
3 | O=C(OC1C2CCC1C1CN(CCc3ccccc3)CC12)c1ccccc1 (stereo not given) | inactive | inactive | inactive | inactive | – | 44% (active) | inactive | inactive | inactive | inactive | inactive | inactive | inactive | inactive | inactive | inactive | – | inactive | – | –
4 | C=CCc1ccccc1OCC(CN1CCCCC1)OC(C)=O (stereo not given) | inactive | inactive | inactive | inactive | 74% (active) | 43% (active) | inactive | inactive | inactive | inactive | inactive | inactive | inactive | inactive | inactive | inactive | – | – | – | –
5 | Cc1nn(-c2ccccc2)c2[nH]c(C(F)(F)F)cc(=O)c12 | inactive | inactive | inactive | inactive | 49% (active) | – | inactive | inactive | inactive | inactive | inactive | inactive | – | inactive | inactive | inactive | inactive | – | 31.7% (active) | –
6 | COc1ccccc1N(C(=O)c1snc(C(N)=O)c1N)C(C(=O)NCc1ccccc1)c1ccc(C)o1 (stereo not given) | inactive | inactive | inactive | inactive | – | 49% (active) | inactive | inactive | inactive | inactive | inactive | inactive | – | inactive | inactive | inactive | – | inactive | 25.3% (active) | –
7 | OCC1(Cc2ccccc2)CCN(Cc2ccc(C(F)(F)F)cc2)CC1 | inactive | inactive | inactive | inactive | 91% (active) | – | inactive | inactive | inactive | inactive | inactive | inactive | – | inactive | inactive | inactive | inactive | – | 23.3% (active) | –
8 | O=C(CSc1nc2ccccc2c(=O)n1CCCO)N1CCc2ccccc21 | inactive | inactive | inactive | inactive | 94% (active) | 67% (active) | inactive | inactive | inactive | inactive | inactive | inactive | – | inactive | inactive | inactive | – | – | 13.1% (active) | –
9 | COc1ccc([N+](=O)[O-])cc1NCc1ccco1 | inactive | inactive | inactive | inactive | 69% (active) | – | inactive | inactive | inactive | inactive | inactive | inactive | inactive | inactive | inactive | inactive | inactive | – | – | –
10 | CCOc1ccc(-c2cc(NC(=O)c3c(F)cccc3F)c(C(=O)O)s2)cc1 | inactive | inactive | inactive | inactive | 98% (active) | 41% (active) | inactive | inactive | inactive | inactive | inactive | inactive | – | inactive | inactive | inactive | – | – | 6.94% (active) | –
11 | CCCCNCC1C(Oc2ccc(Cl)cc2)C(=O)N1c1ccccc1C (stereo not given) | inactive | inactive | inactive | inactive | – | – | inactive | inactive | inactive | inactive | inactive | inactive | inactive | inactive | inactive | inactive | inactive | inactive | – | –
12 | CCCCCn1c2c(c(=N)c3ccccc31)CCC2 | inactive | inactive | inactive | inactive | 96% (active) | 75% (active) | inactive | inactive | – | inactive | inactive | inactive | – | inactive | inactive | inactive | – | – | 13.9% (active) | 1.5% (active)
13 | COc1ccc(C(Nc2ccccn2)c2c(NC(=O)c3ccco3)sc(C)c2C)cc1OC (stereo not given) | inactive | inactive | inactive | inactive | 78% (active) | 38% (active) | inactive | inactive | inactive | inactive | inactive | inactive | inactive | inactive | inactive | inactive | – | – | – | –
14 | COc1ccc(C)cc1N(C(=O)c1snc(C(N)=O)c1N)C(C(=O)NC1CCCCC1)c1ccc(C)o1 (stereo not given) | inactive | inactive | inactive | inactive | 92% (active) | 72% (active) | inactive | inactive | inactive | inactive | inactive | inactive | – | inactive | inactive | inactive | – | – | 19.6% (active) | –
15 | Cc1ccc(S(=O)(=O)Nc2cccc(C(=O)NCC(c3ccco3)N3CCCCC3)c2)cc1F (stereo not given) | inactive | inactive | inactive | inactive | 100% (active) | 39% (active) | inactive | inactive | inactive | inactive | inactive | inactive | inactive | inactive | inactive | inactive | – | – | – | –
